L3MBTL1 inh = L3MBTL1 (human) inhibition. AlphaScreen L3MBTL1–H3K9me1 peptide binding. Potency, µM (titrated, usually from 57.1 µM), for the others: at the top dose activity, negative = inhibition, actives largely listed as inhibitors. Q9Y468. 230,000 compounds, 0.66% hits; further: on the % scale 0 is the no-effect control and ±100 the full control effect; nearly all actives have a fitted effect of over 60% in size
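First, the protein-peptide complex forms for 30 min at room temperature (L3MBTL1 50 nM, biotinylated H3K9me1 peptide 75 nM). Next, compounds are pin-transferred and incubated 30 min. Finally, AlphaScreen beads are added and read after 30 min.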
G9a inh = blocks human histone lysine methyltransferase G9a. Q96KQ7. G9a H3K9 monomethylation, AlphaScreen, 2 h. AID 504332. 350,000 compounds, 8.8% hits. Potency, µM (series often up to 102 µM), without a hit: top-dose activity, negative = inhibition, hits mostly inhibitors; further: on the % scale 0 is the no-effect control and ±100 the full control effect; nearly all actives have a fitted effect of over 75% in size
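Methyltransferase reactions run at room temperature for 2 h (20 nM enzyme, 500 nM biotin-H3K9 peptide, 20 uM SAM) after a 15 min compound preincubation; product detected by AlphaScreen beads and anti-H3K9me1 antibody.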
BAZ2B inh = blocks human BAZ2B; AID 504333; AlphaScreen BAZ2B-H3K14Ac peptide displacement; Q9UIF8; 360,000 compounds, 4.4% hits; Potency, µM (doses to about 114 µM), for the others: at the top dose activity change, negative = inhibition, most hits filed as inhibitors; further: on the % scale 0 is the no-effect control and ±100 the full control effect; nearly all actives have a fitted effect of over 60% in size
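BAZ2B (50 nM) with biotin-H3(5-23)K14Ac peptide (50 nM) in PBS pH 7.4, 0.01% Tween-20, preformed 30 min, then compound 30 min at room temperature; top concentration 110uM. AlphaScreen streptavidin donor/nickel chelate acceptor beads (10 ug/mL final), 20 min dark, signal read.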
JMJD2A Tudor = JMJD2A Tudor domain (human) inhibition; O75164; AlphaScreen JMJD2A-Tudor / H3K4me3 peptide binding; Potency, µM (top dose mostly 114 µM), for the others: at the highest dose activity change, negative = inhibition, most hits filed as inhibitors; 390,000 compounds, 4.4% hits; AID 504339; further: on the % scale 0 is the no-effect control and ±100 the full control effect; nearly all actives have a fitted effect of over 50% in size
HP1b binding inh = HP1-beta chromodomain-methylated histone interaction inhibition; Potency, µM (series often up to 114 µM), for inactives: top-dose activity change, negative = inhibition, most hits filed as inhibitors; AlphaScreen HP1-beta / biotin-H3K9me3 peptide binding; P83916; 390,000 compounds, 0.56% hits; further: nearly all actives have a fitted effect of over 70% in size
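HP1-beta protein (50 nM final) preincubated 30 min at room temperature with biotinylated H3(1-18)K9me3 peptide (50 nM) in PBS pH 7.4, 0.01% Tween-20, then compound added for 30 min. AlphaScreen streptavidin donor/nickel chelate acceptor beads (10 ug/mL final), 30 min dark, luminescence read.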
Numbers without * were called inactive; ? = inconclusive; . = no result shown; [ ] = remark or other dose. In the library only some 11% were active in any assay of this set; here they are far more common. The call rests on the fitted dose curve; in most records, active means well fitted inhibition curve with a large enough effect; inconclusive means small, poorly fitted or top-dose-only effect; inactive means no such curve, though single readings can be large or run the other way. Potency means the concentration at half of the fitted maximal effect.

SMILES	L3MBTL1 inh	G9a inh	BAZ2B inh	JMJD2A Tudor	HP1b binding inh
O=C(O)c1ccccc1NS(=O)(=O)c1ccc(N/N=C/c2cccc(O)c2O)c([N+](=O)[O-])c1	.	.	.	20µM*	?
CCOC(=O)Cc1csc(NC(=O)CSc2cc(Cl)ccc2Cl)n1	3%	22µM*	?	1%	27%
CCOC(=O)c1sc(N)c(C(=O)Nc2ccccc2)c1C	-7%	10µM*	-19%	-20%	?
Cc1cccc(-n2c(SCc3ccc([N+](=O)[O-])cc3)nnc2-c2c[nH]c3ccccc23)c1	1%	45µM*	-27%	?	-20%
COc1cccc(/C=C2\C(=O)C(=O)c3ccccc32)c1	.	50µM*	?	?	-8%
COc1cc(CNn2c(C)n[nH]c2=S)cc(Br)c1OCC(=O)NC(C)(C)C	3%	4µM*	-8%	?	26%
CN(C)/N=C/C=C1\CC/C(=C\c2ccc(Br)cc2)C1=O	.	50µM*	?	-30%	-8%
CCN(CC)c1ccc(NC(=O)/C=C/c2cc(Br)ccc2OC)cc1	?	2%[0.0925 µM]	8.9µM*	4µM*	?
O=C(Nc1nc2c(s1)COc1ccccc1-2)c1cccs1	.	45µM*	-3%	-4%	31%
CCc1nnc(NS(=O)(=O)c2ccc(NC(=S)Nc3ccc(F)cc3)cc2)s1	2%	-8%[59 µM]	1%	-34%	13%
CN(C)c1ccc(C2C=C(c3ccc(Cl)cc3OC(F)F)Nc3ncnn32)cc1 (centres undefined)	-14%	35µM*	?	45µM*	-25%
O=C(N/N=C/c1ccccn1)c1cc([N+](=O)[O-])cc([N+](=O)[O-])c1	.	15%	50µM*	56µM*	20%
CCOc1cc(CN2CCN(S(=O)(=O)Cc3ccccc3)CC2)ccc1OC	.	16%	0%	-5%	9%
CC(Cc1c[nH]c2ccccc12)C(=O)NCc1ccco1 (centres undefined)	.	32µM*	50µM*	?	?
CCOc1ccccc1CNC(=O)c1ccc(Cn2c(SCc3ccccc3)nc3cccnc32)cc1	.	-4%[59 µM]	-3%	-24%	18%
C=C1c2ccccc2NC(=S)N1Cc1ccc2c(c1)OCO2	-3%	32µM*	-32%	-9%[11.4 µM]	24%
CCCCCCN(CCCCCC)C(=O)Cc1c(-c2ccc(Cl)cc2)[nH]c2ccc(Cl)cc12	.	27%[59 µM]	.	.	.
CC1(C)CC(=O)C2=C(C1)NC1=C(C(=O)c3ccccc31)C2c1ccc(Cl)cc1 (centres undefined)	?	?	11µM*	16µM*	?
O=C(CN1c2cccc3cccc(c23)S1(=O)=O)Nc1ccccc1	-13%	12%	.	-7%	21%
CC(=O)c1ccc(C(=O)N2CCc3c([nH]c4ccccc34)C2c2ccccn2)s1 (centres undefined)	?	?	35µM*	?	3%
Cc1ccc(-n2c(SCC(=O)NCC3CCCO3)nnc2-c2ccoc2C)cc1 (centres undefined)	1%	?	1%	-21%	68%
CCCCC(CC)CNC(=O)CN1C(=O)CSc2ccc(S(=O)(=O)N3CCOCC3)cc21 (centres undefined)	.	6%[59 µM]	3%	-15%	7%
Cc1cc(-c2ccc(S(=O)(=O)NCc3ccccc3Cl)s2)on1	.	-6%[59 µM]	15%	-3%	27%
CC1CCN(c2ccccc2NC(=O)c2ccc(N3CCOCC3)c([N+](=O)[O-])c2)CC1	-12%	8%[59 µM]	7%	-1%	0%
COc1ccc(C2/C(=C(/O)c3ccc4c(c3)CC(C)O4)C(=O)C(=O)N2Cc2cccnc2)cc1 (centres undefined)	.	40µM*	-36%	-21%	54%
SMILES	L3MBTL1 inh	G9a inh	BAZ2B inh	JMJD2A Tudor	HP1b binding inh
COc1cccc(CNC(=O)c2c(C)nn(-c3cccc(C)c3)c2-n2cccc2)c1	.	9%[59 µM]	0%	-4%	25%
CC(=NNC(=S)N1CCN(c2ccccn2)CC1)c1nccs1	.	.	.	13µM*	?
Cc1[nH][nH]c(=O)c1N=Nc1ccc(S(N)(=O)=O)cc1	.	.	.	-6%	20%
Cc1cccc(CCNC(=O)c2nc(-c3ccc(Cl)cc3)n3c2CCCCC3)c1	.	11µM*	10µM*	14µM*	-23%
COC(=O)c1ccccc1NC(=O)Cn1c(=O)n(CCCC(=O)NCCc2ccc(OC)c(OC)c2)c(=O)c2ccccc21	.	-32%[59 µM]	2%	-10%	33%
O=C(c1ccc(Cl)c(S(=O)(=O)N2CCCC2)c1)N1CCN(c2ccc(F)cc2)CC1	-28%	45µM*	56µM*	?	-14%
Cc1cc(=O)[nH]c(/N=C(\N)Nc2cccc3ccccc23)n1	6%	79µM*	56µM*	?	15%
Oc1ccccc1N1CCN(CC(O)COCc2ccccc2Cl)CC1 (centres undefined)	-30%	10µM*	50µM*	20µM*	?
O=C(c1ccccc1-c1ncc[nH]1)N1CCc2c([nH]c3ccccc23)C1c1ccccn1 (centres undefined)	0%	.	28µM*	?	-25%
CC(C)C(=O)NC(c1ccco1)c1ccc2cccnc2c1O (centres undefined)	?	6%[59 µM]	.	79µM*	31%
COCCNC(=S)N/N=C(\C)c1ccccc1OC	0%	18%[59 µM]	-10%	-6%	33%
Cc1cc(NC(=O)Cc2ccsc2)ccc1Br	.	-11%	8%	-4%	48%
Cc1ccc(NS(=O)(=O)c2cc3c(cc2-c2ccccc2)NC(=O)CO3)cc1C	.	.	.	-29%	.
O=C(NCC(c1ccc2c(c1)OCO2)N1CCOCC1)C(=O)Nc1ccc(Cl)cc1 (centres undefined)	.	12%[59 µM]	-5%	-5%	7%
CC(C)NC(=NCc1ccc(Cl)cc1Cl)Nc1ccccc1	.	-4%	-11%	-13%	27%
Cc1ccc(C)c(NC(=O)CCC(=O)N/N=C/c2cccnc2)c1	.	18%[0.501 µM]	-6%	-1%	49%
COc1cc(-c2nnc(Sc3ccc(C(F)(F)F)cc3[N+](=O)[O-])o2)cc(OC)c1OC	.	?	-38%	?	-29%
CCN(CC)c1ccc(/C=C/c2nc3ccccc3s2)cc1	6%	5%	-27%	.	.
O=C(CCn1c2c(c3ccccc31)CCCC2)NNC(=O)c1ccccc1C(=O)O	-20%	.	71µM*	-28%	4%
COc1cccc(CNCCSc2nnnn2C)c1OCc1ccccc1F	.	-11%[59 µM]	?	-17%	28%
COc1ccc(NC(=O)C(c2ccc(C)cc2)N(C)C(=O)/C=C\c2ccc3c(c2)OCO3)cc1 (centres undefined)	.	-43%[59 µM]	-24%	?	-5%
O=S(=O)(c1cccc2nonc12)N1CCN(c2ccccc2F)CC1	-19%	.	-6%	-28%	6%
Cc1ccc2[nH]c3c(=S)nc[nH]c3c2c1	7%	1.8µM*	-2%	?	16%
[O-]/[N+](=C\c1ccc(OC(F)F)cc1)c1ccccc1	0%	50µM*	-7%	-2%	56%
O=c1[nH]c(=S)[nH]cc1Oc1ccc(Cl)cc1Cl	.	-11%	-4%	-8%	42%
COc1ccc(NC(=O)c2sc3nc4c(c(-c5ccc(OC)cc5)c3c2N)C(=O)CC(C)(C)C4)cc1	.	-25%[59 µM]	-10%	-11%	28%
O=c1[nH]c(SCc2ccc(Br)cc2)nc2c1CCCC2	.	?	1%	8%	40%
